Screening results: PubChem, several laboratories
In the library only some 1.6% were active in any assay of this set; here they are far more common.
PABP FP inh – PABP-poly(A) binding inhibition; 1% of 290,000 active; P11940; inhibition, % at 35 µM; PABP-poly(A) RNA binding, fluorescence polarization; AID 2014;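 also: calls also rest on retests at 20 µM and on dose response follow-up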
Target sequence (P11940 whole entry, looked up): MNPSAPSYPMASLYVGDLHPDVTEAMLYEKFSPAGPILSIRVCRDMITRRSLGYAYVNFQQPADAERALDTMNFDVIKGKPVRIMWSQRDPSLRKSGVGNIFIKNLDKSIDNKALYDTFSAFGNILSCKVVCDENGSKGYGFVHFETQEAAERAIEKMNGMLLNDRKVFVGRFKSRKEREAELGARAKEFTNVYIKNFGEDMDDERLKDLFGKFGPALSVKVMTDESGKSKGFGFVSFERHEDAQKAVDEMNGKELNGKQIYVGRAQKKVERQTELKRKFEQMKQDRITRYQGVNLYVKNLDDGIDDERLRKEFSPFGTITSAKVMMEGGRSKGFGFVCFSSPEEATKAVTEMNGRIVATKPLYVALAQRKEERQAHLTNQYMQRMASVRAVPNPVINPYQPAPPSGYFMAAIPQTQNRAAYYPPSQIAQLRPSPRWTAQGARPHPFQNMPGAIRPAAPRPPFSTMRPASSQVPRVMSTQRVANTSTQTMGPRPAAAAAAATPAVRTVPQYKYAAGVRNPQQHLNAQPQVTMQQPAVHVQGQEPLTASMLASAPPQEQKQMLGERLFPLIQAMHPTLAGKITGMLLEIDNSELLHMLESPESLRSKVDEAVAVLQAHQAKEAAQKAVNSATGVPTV
eIF4H FP inh – inhibitors of RNA binding by human eIF4H; inhibition, % at 35 µM; eIF4H fluorescence polarization binding assay; 0.94% of 290,000 active; Q15056;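 also: calls also rest on retests at 20 µM and on dose response follow-up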
PERK inh – blocks human PERK kinase; Q9NZJ5; CHO PERK-DD fusion, SEAP luminescence translation reporter; inhibition, % at 5.6 µM; 0.17% of 220,000 active;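 active = inhibition above the mean inhibition of all tested compounds plus 3 SD, set separately per screening campaign, cut at about 2.9% in these data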;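 also: PERK kinase domain activated by AP20187 dimerizer at 100 nM; 0% = DMSO with dimerizer and 100% = rapamycin at 8.4 µM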
PABP1 MLLE inh – blocks PAM2 peptide binding to the PABP1 MLLE domain; 0.36% of 360,000 active; AID 588489; GST-MLLE / FITC-PAM2 fluorescence polarization; inhibition, % at 20 µM; in the data active = inhibition above about 35%, passing the limit was not always enough;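 also: plate controls were DMSO wells with GST-MLLE for no effect and wells lacking GST-MLLE protein for full effect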
eIF4E-4G inh – inhibitors of eIF4E and eIF4G interaction in translation initiation | P63073+Q04637 | TR-FRET eIF4E-eIF4GI(517-606) binding, 2 h | inhibition, % at 21.7 µM | 0.37% of 220,000 active;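 active = inhibition above about 30%, limit read from the data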;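 also: 0% = full FRET control wells and 100% = background wells lacking eIF4GI fragment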
Starred values were filed as active, the others as inactive; ? = inconclusive; nt = not tested or not shown; + = active, no number. Unless noted, no rule for the calls is given here.

SMILES	PABP FP inh	eIF4H FP inh	PERK inh	PABP1 MLLE inh	eIF4E-4G inh
S=C(Nc1ccccn1)NC1CCCC1	-5.5	-1.0	1.6	-30.5	-2.8
COc1cc(NS(=O)(=O)c2ccc(NC(=S)NC(=O)c3sc4cc(F)ccc4c3Cl)cc2)nc(OC)n1	-8.0	2.5	1.0	40.5*	0.3
COc1ccc(N=C2SC(CC(=O)Nc3ccccc3)C(=O)N2CCN2CCOCC2)cc1 (stereo not drawn)	71.6*	+	0.0	-4.0	-7.3
N=C1/C(=C/c2ccco2)C(=O)N=C2SC(CC(=O)N3CCCC3)=NN12	48.2*	78.6*	nt	-3.6	nt
CC(=NOC(=O)c1ccc(I)cc1)c1nccs1	nt	nt	nt	-2.5	nt
COc1cc(NS(=O)(=O)c2ccc(NC(=S)NC(=O)c3ccco3)cc2)nc(OC)n1	2.3	-1.9	0.4	37.9	-7.3
CCCCNC(=O)CN1C(=O)c2cccc(N)c2C1=O	85.7*	84.9*	0.9	39.5*	1.9
CC1CCCN(CC(=O)N2c3ccccc3Sc3ccccc32)C1 (stereo not drawn)	53.8	3.1*	0.6	-0.3	3.3
CCN1CCc2c(sc(NC(=S)NC(=O)c3ccco3)c2C(N)=O)C1	50.4*	85.3*	0.8	-45.9	1.5
COc1ccc(NC(=O)C2(C)Cc3c(-c4ccc(NC(C)=O)cc4)ccnc3O2)cc1OC (stereo not drawn)	nt	nt	nt	-8.4	nt
CCCCOC(=O)c1ccc(NC(=O)COC(=O)C2CSC3(C)CCC(=O)N23)cc1 (stereo not drawn)	nt	nt	nt	-9.5	nt
COCCCNC(=S)N(CCCN(C)C)Cc1cc2cc3c(cc2[nH]c1=O)OCCO3	8.8	13.0	nt	-73.7	nt
CC(OC(=O)C1CC1)C(=O)Nc1cccc(S(=O)(=O)N2CCOCC2)c1 (stereo not drawn)	nt	nt	nt	-10.1	nt
O=C(O)CCC(=O)Nc1sc2c(c1C(=O)Nc1ccccc1)CCCCC2	-2.8	22.9	0.7	-49.9	5.4
Cc1ccccc1C(=O)Nc1sc(C)c(C)c1C(=O)c1ccccc1	-6.9	-8.0	-1.0	32.1	11.8
COc1ccc(C(=O)OCC(=O)Nc2cccc(S(=O)(=O)NC3=NCCCCC3)c2)cc1[N+](=O)[O-]	nt	nt	nt	-10.9	nt
CC(=O)CSc1nc2c(c(=O)[nH]c(=O)n2C)n1CCCc1ccccc1	-5.0	-0.9	nt	-66.9	nt
Cc1n[nH]c(C)c1S(=O)(=O)N1CCc2ccccc2C1	4.6	-1.0	nt	3.2	nt
N#C/C(=C/c1ccc(OCc2ccc(C(=O)O)cc2)cc1)C(=O)Nc1ccccc1	51.2*	20.8	nt	-129.6	nt
CN1CC=C2C(C#N)=C(N)C(C#N)(C#N)C(c3cccc(Cl)c3Cl)C2C1 (stereo not drawn)	115.5	121.5*	0.4	55.3	5.6
O=C(CCc1ccc(S(=O)(=O)N2CCOCC2)cc1)N/N=C/c1ccc(O)c(O)c1O	+	95.5*	0.6	33.0	15.8
O=C(O)c1cccc(N/N=C/c2ccc(OC(F)(F)F)cc2)c1	-1.2	-1.9	nt	16.4	nt
COC(=O)CSC1=C(C#N)C(=O)NC(c2ccccc2)S1 (stereo not drawn)	11.2	-5.3	0.5	41.7*	2.7
O=C(COC(=O)Cc1cccc(F)c1)NC(=O)NC1CCCCC1	nt	nt	nt	-6.5	nt
COc1cc(OC)cc(C(=O)NC2CCSC2=O)c1 (stereo not drawn)	7.4	-0.7	0.2	-4.0	-3.7
SMILES	PABP FP inh	eIF4H FP inh	PERK inh	PABP1 MLLE inh	eIF4E-4G inh
CN(Cc1ccccc1)C(=O)Cn1nnc(-c2ccccc2)c1COc1ccccc1	nt	nt	nt	3.0	nt
O=C1C=C(NNC(=O)c2cccnc2)CC(c2ccco2)C1 (stereo not drawn)	-20.8	?	1.4	44.7*	3.1
CN1/C(=C/c2cccc[n+]2C)Sc2ccccc21	66.3*	-1.7	nt	-140.4	nt
CCCCNC(=O)CC1S/C(=N/N=C/c2ccc(OC)cc2)NC1=O (stereo not drawn)	84.5	10.4*	0.6	-13.9	-2.0
NC(=O)C1CN(C(=O)c2cccc(S(=O)(=O)N3CCc4ccccc43)c2)c2ccccc2O1 (stereo not drawn)	nt	nt	nt	6.5	nt
NC(=O)COC(=O)c1ccc(Cl)c(S(=O)(=O)N(Cc2ccccc2)c2ccc(Cl)cc2)c1	-8.0	-12.9	0.1	-0.8	2.9
COc1ccccc1N(C(=O)CCl)c1cn(C(C)=O)c2ccccc12	-6.5	3.6	-1.5	-5.2	-3.8
Cc1ccc(-n2c(C)cc(C(=O)CN3CCOCC3)c2C)cc1	0.1	-6.2	0.7	6.9	5.1
COc1ccccc1N(CCC#N)C(=S)Nc1ccc(S(=O)(=O)N2CCOCC2)cc1	nt	nt	nt	28.2	nt
COc1ccc(-n2nnnc2SCC(=O)Nc2cccc(O)c2)cc1	2.2	8.7	nt	-4.5	nt
CCCC(=O)NC(=S)Nc1sc2c(c1C(N)=O)CCC2	+	91.0	0.3	14.1	-2.7
